Rows were chosen to be rich in hits. Some 2.5% of all compounds tested hit in one or more screens of this group.
697 NFkB inh = inhibitors of the PMA/ionomycin-induced NF-kB reporter in 697 B cells; 697 B-cell NF-kB luciferase reporter, 16 h; inhibition, % at 4 µM; hit rate 0.33% among 330,000; AID 435022; in the data active = inhibition above about 35%
TMEM16A act = activators or potentiators of mouse TMEM16A chloride channel. Q8BHY3. HEK293 TMEM16A/YFP-H148Q/I152L, iodide quench fluorescence; active compounds read low. B-score at 10 µM. hit rate 0.3% among 340,000. AID 623877;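 active = fluorescence-ratio B-score plate-corrected deviation score at least 3 library SD below zero, with starting fluorescence score within 5 deviations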;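 note: channel opened by trigger with iodide after compound preincubation; score built on the fluorescence ratio of max minus min over baseline; more negative score means more quench and so TMEM16A activation or potentiation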
Target sequence (Q8BHY3 whole entry, looked up): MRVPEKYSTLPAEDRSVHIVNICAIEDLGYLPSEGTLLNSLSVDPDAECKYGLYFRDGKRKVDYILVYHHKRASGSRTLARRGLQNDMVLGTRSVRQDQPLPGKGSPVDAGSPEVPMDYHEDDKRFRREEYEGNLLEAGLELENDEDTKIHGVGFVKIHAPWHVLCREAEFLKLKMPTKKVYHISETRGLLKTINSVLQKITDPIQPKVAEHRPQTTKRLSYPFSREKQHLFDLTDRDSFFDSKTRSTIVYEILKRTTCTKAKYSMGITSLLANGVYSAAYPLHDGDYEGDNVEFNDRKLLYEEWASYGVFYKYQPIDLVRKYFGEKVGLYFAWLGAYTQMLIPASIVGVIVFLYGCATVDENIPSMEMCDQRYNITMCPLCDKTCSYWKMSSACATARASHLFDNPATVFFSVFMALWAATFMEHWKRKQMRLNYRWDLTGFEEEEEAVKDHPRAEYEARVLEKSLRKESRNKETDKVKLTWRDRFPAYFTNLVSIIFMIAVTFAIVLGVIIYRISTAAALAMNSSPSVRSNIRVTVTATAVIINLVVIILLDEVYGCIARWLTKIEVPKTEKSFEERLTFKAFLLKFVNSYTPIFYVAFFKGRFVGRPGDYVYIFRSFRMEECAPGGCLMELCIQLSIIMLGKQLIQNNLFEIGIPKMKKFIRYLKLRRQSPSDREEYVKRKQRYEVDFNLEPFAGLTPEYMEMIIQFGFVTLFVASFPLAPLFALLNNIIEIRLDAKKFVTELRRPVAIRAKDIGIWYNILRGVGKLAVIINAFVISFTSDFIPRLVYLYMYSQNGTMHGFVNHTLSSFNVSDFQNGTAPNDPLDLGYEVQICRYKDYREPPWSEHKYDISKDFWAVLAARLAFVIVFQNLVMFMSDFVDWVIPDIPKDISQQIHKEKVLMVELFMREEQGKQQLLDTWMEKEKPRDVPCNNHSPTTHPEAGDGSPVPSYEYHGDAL
ANO1 block = mouse TMEM16A channel inhibition, primary screen; Q8BHY3; HEK293 TMEM16A/YFP iodide influx fluorescence, ionomycin; normalized B-score (activity score, 25-100; higher = stronger inhibition) at 10 µM; hit rate 1.2% among 310,000;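 active = ratio plate-corrected score three or more library SD toward inhibition, starting fluorescence score within five deviations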;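 note: score derived from kinetic fluorescence span divided by baseline fluorescence per well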
KLF5 inh = suppresses KLF5 promoter-driven expression; DLD-1 KLF5 promoter-luciferase reporter, luminescence; inhibition, % at 5 µM; hit rate 0.23% among 290,000; AID 1700;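 active = inhibition above a per-plate limit of that plate's mean compound inhibition plus 3 SD, cut at about 60% in these data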;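 note: 0% = DMSO wells and 100% = LY294002 at 200 µM; higher means less KLF5 promoter-driven luciferase light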
aSyn 5UTR inh = 5' untranslated region of α-synuclein, MLPCN primary screen; alpha-synuclein 5'UTR reporter, inhibitor activity; inhibition, % (tested at 7.5 µM); hit rate 0.82% among 300,000; in the data active = inhibition above about 60%; inconclusive = no clear call, values can overlap the other calls;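 note: H4 neuroglioblastoma cells stably carrying SNCA 5'UTR luciferase fusion; 0% = DMSO wells and 100% = positive control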
Jurkat NFkB inh = inhibitors of the PMA/ionomycin-induced NF-kB reporter in Jurkat cells; hit rate 0.53% among 330,000; PMA/ionomycin-induced NF-kB luciferase reporter, luminescence; inhibition, % at 4 µM; in the data active = inhibition above about 50%
Jurkat NFkB conf = inhibitors of the PMA/ionomycin-induced NF-kB reporter in Jurkat cells, retest; shares compounds with Jurkat NFkB inh; Jurkat NF-kB luciferase, 16 h; inhibition, % at 4 µM; hit rate 27% among 2,700;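 active = inhibition reaching about 45% at 4 µM in either replicate, limit read from the data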;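 note: plate controls were PMA/ionomycin stimulated DMSO wells for no effect and unstimulated DMSO wells for full effect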
697 NFkB conf = inhibitors of the PMA/ionomycin-induced NF-kB reporter in 697 B cells, retest | AID 449746 | inhibition, % at 4 µM | shares compounds with 697 NFkB inh | hit rate 35% among 2,000 | 697 B-cell NF-kB luciferase, 16 h; in the data active = inhibition mostly above about 28%, no sharp cut-off; inactive = mostly below about 22%
Numbers without * were called inactive; i = inactive; ? = inconclusive; / = no result shown.

SMILES	697 NFkB inh	TMEM16A act	ANO1 block	KLF5 inh	aSyn 5UTR inh	Jurkat NFkB inh	Jurkat NFkB conf	697 NFkB conf
COc1ccc(CCNC2CCCCC2)cc1	19.0	i	i	-18.3	-10.5	20.7	/	/
COC(=O)C1=C(c2ccc3ccccc3c2)C[C@@H]2CC[C@H]1N2C	3.5	i	/	/	/	-13.0	/	/
O=C1CCCN1c1ccc(S(=O)(=O)O)cc1 (tested in a mixture with another compound)	-8.8	i	i	-5.7	-0.5	-9.5	/	/
CN(C)c1ccc(C=C(C#N)C#N)cc1	-25.3	i	i	-18.8	-1.4	-7.9	/	/
CN1C2CCC1CC(=NO)C2	18.4	i	i	-16.2	22.1	5.2	/	/
Nc1ccc(CCN2CCN(c3cccc(C(F)(F)F)c3)CC2)cc1	-11.1	i	i	/	17.9	60.4*	12.7	/
COC(=O)c1ccccc1OP(=O)(c1cccc([N+](=O)[O-])c1)c1cccc([N+](=O)[O-])c1	18.2	i	i	1.1	28.8	7.5	/	/
Cc1ccc(Cn2cc(C=O)c3ccccc32)cc1	-2.8	i	i	1.5	47.7	10.9	/	/
Cc1cc(NC(=O)C(Cl)(Cl)Cl)no1	8.8	i	i	1.8	-9.8	-6.3	/	/
CC1OC(OC2C(O)CC(OC3C(O)CC(OC4CCC5(C)C(CCC6C5CCC5(C)C(C7=CC(=O)OC7)C(O)CC65O)C4)OC3C)OC2C)CC(O)C1O (centres undefined)	/	i	/	/	/	/	/	/
COc1cc2c(c(OC)c1OC)-c1ccc(O)cc1[C@@H](NC(C)=O)CC2	-487.4	i	i	/	?	77.2*	64.1*	-201.2
CC(C)(C)n1cc(C(=O)c2ccc3ccccc3c2O)cn1	-304.9	i	i	-87.2	6.5	-180.5	-46.5	-295.1
CN(C)CC1CCCCC1OC(=O)Cc1ccc(Cl)c([N+](=O)[O-])c1 (centres undefined)	26.3	i	i	-1.5	14.5	10.8	/	/
Nc1ccccc1C(=O)OCCOc1ccccc1	-265.6	i	i	-54.4	/	-155.1	-143.2	-279.2
O=C1/C(=C/c2ccccc2)C[C@@]2(O)[C@H]3Cc4ccc(O)c5c4[C@@]2(CCN3CC2CC2)C1O5 (some centres undefined)	54.6*	i	/	/	/	84.5*	46.8	49.5*
CC(C)(C)c1cc(C=C(C#N)C#N)cc(C(C)(C)C)c1O	-290.4	i	100*	/	/	55.5*	72.8*	-105.5
c1ccc(CCCN2CCN(CCOC(c3ccccc3)c3ccccc3)CC2)cc1	-30.5	i	i	/	1.3	-10.4	/	/
COC1=CC(=O)[C@]2(C=C1OC)OC[C@@H]1Oc3c(ccc4c3C=CC(C)(C)O4)C(=O)[C@@H]12	77.5*	/	/	/	/	52.4*	74.2*	87.0*
C=C1C(O)[C@@H]2O[C@]3(CC[C@H](/C=C/C(C)[C@@H]4CC(C)=CC5(O[C@H](C[C@@](C)(O)C(=O)O)CCC5O)O4)O3)CC[C@H]2O[C@@H]1C(O)CC(C)[C@H]1OC2(CCCCO2)CCC1C (some centres undefined)	100.3*	/	/	/	/	101.0*	99.0*	79.2*
Cc1cccc(NP2(=O)NCCCN2)c1	/	i	/	/	/	/	/	/
C=CC[C@@H](CC/C=C/C=C/CC/C=C\[C@@H]1CSC([C@@H]2C[C@@H]2C)=N1)OC	-325.4	/	/	/	/	74.5*	52.2*	-144.4
Cc1ccccc1-n1c(O)c(/C=C2/C(c3ccccc3)=Nc3ccccc32)c(=O)[nH]c1=O	-92.6	i	i	43.8	-43.4	52.9*	35.0	/
CC(C)(O)/C=C/C(=O)[C@](C)(O)C1[C@H](O)C[C@@]2(C)C3CC=C4C(C[C@H](O)[C@@H](O)C4(C)C)[C@]3(C)C(=O)C[C@]12C (some centres undefined)	41.4*	i	/	/	/	62.4*	14.9	50.2*
COc1ccc(C[C@H]2NC[C@H](O)[C@H]2OC(C)=O)cc1	100.4*	i	i	/	112.3*	99.6*	99.3*	94.1*

Screening results from PubChem BioAssay.
